# Results filed as inconclusive are left out. Active and inactive are the calls of the source. Calls follow the shape of the dose curve; as a rule, active = well fitted cell-killing curve with a large enough effect in the repeat runs (not every such curve was filed as active); inconclusive = weak or mixed curves, or effect the other way; inactive = no such curve, though single readings can be large or run the other way.
# Test: qHTS assay to identify small molecule antagonists of the estrogen related receptor signaling pathway with the pleiotropic PPARgamma coactivator (PGC) from Tox21 10K library - cell viability counter screen (AID 1224840); also: nearly all actives have a fitted effect of over 40% in size
# Conditions: PGC/ERR reporter cells viability, CellTiter-Fluor, 17.5 h; series mostly up to 92.4 µM; viability change, negative = cytotoxic: at the top concentration
# Excerpt: National Center for Advancing Translational Sciences [NCATS]
# NIH Chemical Genomics Center [NCGC]
# U.S. Environmental Protection Agency [EPA]
# National Institutes of Environmental Health Sciences [NIEHS]
# National Toxicology Program [NTP]
# U.S. Food and Drug Administration [FDA]
# Estrogen related receptors (ERRs), the first orphan nuclear receptors discovered, play an important role in the control of cellular energy metabolism. ERRs are required for high-energy production in response to the environmental challenges. The pleiotropic PPARgamma coactivator (PGC) is a major partner of ERR and a key regulator in energy homeostasis. Together they have been implicated in the etiology of metabolic disorders such as Type 2 diabetes and metabolic syndrome. ERR-alpha was also identified as an adverse marker for breast cancer progression; ERR-alpha-positive tumors have a poor prognosis. To screen and to identify environmental compounds that perturb the ERR and PGC/ERR signaling pathways could provide valuable information for potential therapeutic or preventive measures in the treatment of metabolic disease. To differentiate true PGC/ERR antagonists or agonist from cytotoxic substances, the assay is multiplexed with cell viability assay.
# Tox21 Assay Protocol Summary:
# The PGC/ERR cells were dispensed at 2,000 cells/5 ul/well in 1536-well white plates using a Multidrop dispenser. After the assay plates were incubated at a 37 C/5% CO2 incubator for 6 hours, 23 nL of compounds dissolved in DMSO, positive and negative controls or DMSO only was transferred to the assay plate by a pin tool. The plates were incubated at 37 C for 17.5 hours. 1 ul/well of CellTiter-Fluor reagent was added into the assay plates using a Flying Reagent Dispenser. After 30-minute incubation at 37 C/5% CO2, the fluorescence intensity in the plates was measured using a ViewLux plate reader.
# % is scaled to controls: 0 for no effect and ±100 for the full control effect.
row,SMILES,"viability change, negative = cytotoxic"
1,N#C/C(N)=C(/N)C#N,1.39% (inactive)
2,CN(C)c1ccc(N(C)C)cc1,-7.99% (inactive)
3,O=S(=O)(Cl)c1ccccc1,1.48% (inactive)
4,Nc1ccc([N+](=O)[O-])cc1[N+](=O)[O-],-28.2% (inactive)
5,CO/C=C(/C(=O)OC)c1ccccc1COc1cccc(C(F)(F)F)n1,-23.9% (inactive)
6,O=C1c2ccccc2C(=O)C1C(=O)C(c1ccccc1)c1ccccc1,-5.85% [at 42.5 µM] (inactive)
7,O=Cc1ccc2c(c1)OCO2,-0.766% (inactive)
8,CC1C(=O)C[C@]2(C(C)C)C[C@H]12 (stereo not given in full),-0.231% (inactive)
9,O=C1C(=O)c2cccc3cccc1c23,-25.9% (inactive)
10,COc1nn(C(=O)NS(=O)(=O)c2ccccc2OC(F)(F)F)c(=O)n1C,6.88% (inactive)
11,COC(N)=O,-8.07% (inactive)
12,COc1cc(CC(C)N)cc2c1OCO2 (stereo not given),1.44% (inactive)
13,CCCCCCCCCCOC(=O)c1ccccc1C(=O)OCCCCCCCCCC,-0.335% (inactive)
14,CC(C)=CCOc1c2occc2cc2ccc(=O)oc12,-0.566% [at 42.5 µM] (inactive)
15,C=CC(C)=O,0.461% (inactive)
16,CCc1ccc(C(=O)NN(C(=O)c2cc(C)cc(C)c2)C(C)(C)C)cc1,-21.2% (inactive)
17,COc1cc(Cl)c(OC)cc1Cl,4.68% (inactive)
18,O=C(NC(=O)c1c(F)cccc1F)Nc1cc(Cl)c(Oc2ncc(C(F)(F)F)cc2Cl)c(Cl)c1,1.6% (inactive)
19,CCOP(O)OCC,10.8% (inactive)
20,C=CCCl,6.12% (inactive)

row,SMILES,"viability change, negative = cytotoxic"
1,CCCCC(CC)COP(=O)(Oc1ccccc1)Oc1ccccc1 (stereo not given),-0.256% (inactive)
2,CCOc1ccc(C(C)(C)COCc2cccc(Oc3ccccc3)c2)cc1,2.33% (inactive)
3,NS(=O)(=O)C(F)(F)C(F)(F)C(F)(F)C(F)(F)C(F)(F)C(F)(F)C(F)(F)C(F)(F)F,-4.02% (inactive)
4,COCCOCCO,2.32% (inactive)
5,C#CCOC(C(=O)OCCN(C)C)(c1ccccc1)c1ccccc1,-0.44% [at 42.5 µM] (inactive)
6,Clc1cc(Cl)c(Cl)c(Cl)c1,3.24% (inactive)
7,C=CC(=O)NCNC(=O)C=C,-5.57% (inactive)
8,O=C(O)C(F)(F)C(F)(F)C(F)(F)C(F)(F)C(F)(F)C(F)(F)C(F)(F)C(F)(F)C(F)(F)F,1.84% (inactive)
9,O=C(Nc1ccccc1)Nc1cnns1,-15.8% (inactive)
10,CC(C)O.CC(C)O.OCCN(CCO)CCO.OCCN(CCO)CCO.[Ti],9.95% (inactive)
11,CC(C)N(C(=O)COc1nnc(C(F)(F)F)s1)c1ccc(F)cc1,-1.28% (inactive)
12,CN(N=O)c1ccc([N+](=O)[O-])cc1,-16.1% (inactive)
13,Clc1cccc(SC2CCNCC2)n1,-6.05% [at 42.5 µM] (inactive)
14,CN1C(=O)C(O)N=C(c2ccccc2)c2cc(Cl)ccc21 (stereo not given),-11.4% (inactive)
15,CNC(C)Cc1ccccc1OC (stereo not given),-4.39% [at 42.5 µM] (inactive)
16,Clc1cc(C(Cl)(Cl)Cl)cnc1Cl,10.3% (inactive)
17,CO/N=C(/C(=O)OC)c1ccccc1COc1ccccc1C,-1.02% (inactive)
18,CCN(C)N=O,-1.54% (inactive)
19,CC[C@H]1C[C@H]2[C@@H]3CCC4=CC(=O)CC[C@@H]4[C@H]3CC[C@]2(C)[C@H]1O,-3.5% [at 42.5 µM] (inactive)
20,CN1C(=O)NC(=O)C(C)(C2=CCCCC2)C1=O (stereo not given),-4.09% [at 42.5 µM] (inactive)

# From PubChem BioAssay (Tox21)
